This is a sample that favours compounds with a hit; in the whole collection about 3.5% have one here.
LEDGF integ inh – blocks HIV-1 LEDGF/p75-dependent DNA integration; TR-FRET IN-LEDGF/p75 DNA integration, Eu/Cy5; inhibition, % at 3.7 µM; hit rate 0.64% among 370,000; AID 743269;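 active = inhibition above the screen-wide mean plus 3 SD, cut at about 13% in these data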;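 note: signal is the Cy5 over europium emission ratio at 671 and 618 nm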
MBD2 inh – inhibitors of human MBD2 binding to methylated oligonucleotide; Q9UBB5; TR-FRET; inhibition, % at 4.4 µM; hit rate 0.31% among 370,000; AID 686964; in the data active = inhibition above about 13%
Target sequence (Q9UBB5 whole entry, looked up): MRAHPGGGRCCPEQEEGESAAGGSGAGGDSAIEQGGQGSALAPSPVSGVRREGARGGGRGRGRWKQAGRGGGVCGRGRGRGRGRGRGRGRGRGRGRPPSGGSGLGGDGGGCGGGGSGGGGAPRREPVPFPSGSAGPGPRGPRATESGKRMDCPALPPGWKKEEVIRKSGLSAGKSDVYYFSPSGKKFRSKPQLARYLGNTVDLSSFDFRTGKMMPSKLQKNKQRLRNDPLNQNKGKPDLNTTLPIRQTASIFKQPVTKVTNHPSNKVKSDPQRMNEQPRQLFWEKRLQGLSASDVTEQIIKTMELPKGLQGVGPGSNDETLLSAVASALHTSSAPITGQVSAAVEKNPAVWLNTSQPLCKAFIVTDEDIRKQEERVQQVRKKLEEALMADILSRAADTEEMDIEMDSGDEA
rCAG binder – molecules binding r(CAG) RNA repeats; r(CAG) RNA repeat, TO-PRO-1 dye displacement fluorescence; inhibition, % at 3 µM; hit rate 1.3% among 370,000; AID 651821;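 active = inhibition above the plate cutoff, the mean of all test compounds on that plate plus 3 SD, cut at about 35% in these data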;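 note: higher means more dye released from RNA so lower well fluorescence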
UHRF1 binding – blocks human UHRF1 binding to methylated DNA; Q96T88; UHRF1 binding to methylated oligo, TR-FRET; inhibition, % at 4.4 µM; hit rate 0.75% among 370,000; AID 687016; in the data active = inhibition above about 21%;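 note: UHRF1 SRA domain binding a hemimethylated CpG hairpin DNA probe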
DNMT1 block – blocks human DNA methyltransferase DNMT1 | DNMT1 molecular beacon, Hinp1I cleavage, fluorescence | inhibition (reported as % activation of signal), % at 10 µM | hit rate 0.83% among 360,000 | AID 588458; in the data active = inhibition above about 50%
PG9 Ab binder – PG9 antibody binding by small molecule | TR-FRET gp120-PG9 antibody binding | inhibition, % at 6.7 µM | hit rate 0.43% among 360,000; in the data active = inhibition above about 8.5%
rCAG bind conf – r(CAG) RNA repeat binding, confirmation; inhibition, % at 3 µM; hit rate 70% among 4,300; AID 652065; shares compounds with rCAG binder; TO-PRO-1 dye displacement fluorescence;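 active = inhibition above a per-plate cutoff, the mean inhibition of sample wells plus 3 SD, cut at about 35% in these data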;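 note: loss of TO-PRO-1 fluorescence as compound displaces dye from 1x1 AA loop RNA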
DNA CAG counter – DNA CAG dye complex inhibition counter-screen; shares compounds with rCAG binder; d(CAG) DNA oligo TO-PRO-1 dye displacement, fluorescence; inhibition, % at 3 µM; hit rate 94% among 4,300;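 active = inhibition above its plate's cutoff, the mean test-well inhibition plus 3 SD, cut at about 4.8% in these data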;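 note: hits displace the dye from DNA and so lower well fluorescence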
dCAG dye DR – counter-screen for rCAG binders: inhibitors of DNA CAG TO-PRO-1 complex; shares compounds with rCAG binder; DNA CAG/GTC duplex TO-PRO-1 dye displacement fluorescence; hit rate 20% among 250; IC50, µM; in the data active = IC50 below about 10 µM
A number is an active result; . = inactive; / = no result shown; ! = a repeat was not active.

SMILES	LEDGF integ inh	MBD2 inh	rCAG binder	UHRF1 binding	DNMT1 block	PG9 Ab binder	rCAG bind conf	DNA CAG counter	others
COc1cc(NS(=O)(=O)c2ccc(Nc3nc(-c4ccccc4)cs3)cc2)nc(OC)n1	.	.	87.1	.	.	.	83.4	54.4
COc1cccc(NC(=O)Nc2nc(SC(C)(C)C)ns2)c1	.	.	74	.	.	.	41	32
O=C1c2cccc3c([N+](=O)[O-])ccc(c23)C(=O)N1CCc1ccccn1	.	.	.	.	.	.	/	/
CCOC(=O)C1=C(C)N=c2s/c(=C/c3ccc(OCC(=O)O)cc3)c(=O)n2C1c1ccc(OC)cc1OC (configuration not stated)	.	.	.	.	.	.	/	/
O=C(O)CSc1nc(-c2ccc(Cl)cc2)nc2c1oc1ccccc12	.	.	41	.	.	.	82	62
O=C(CSc1ccc(Br)cc1)Nc1ccccc1N1CCOCC1	.	.	.	.	.	.	/	/
O=c1c2ccccc2oc2cc(-c3ccc4[nH]ccc4c3)ccc12	.	.	35	.	.	.	.	11
CC(=O)Nc1cccc(C(C)C2=CCCCC2)c1 (configuration not stated)	.	.	.	.	/	/	/	/
COc1cccc(C(=O)NC(=S)Nc2nnn(C)n2)c1	.	.	.	.	.	.	/	/
O=S(=O)(Nc1ncnc2scc(-c3ccc(F)cc3)c12)c1cc(F)ccc1F	.	.	54	.	.	.	55	20
c1cn2c(NC3CCCCC3)c(-c3ccc(SC4CCCCC4)cc3)nc2cn1	.	.	50!	.	.	.	37	8.3	dCAG dye DR=.
COC(=O)[C@]12C[C@H](CC(=O)N3CCN(C(=O)C4CC4)CC3)C(=O)N(Cc3ccccc3)C1=C[C@H](COCc1ccccc1)O[C@@H]2C	.	.	.	.	/	/	/	/
Cc1ccc(Nc2nc3ccccc3nc2Nc2c(C)n(C)n(-c3ccccc3)c2=O)cc1	.	.	.	.	.	.	/	/
CCC(C(=O)O)n1nnc(-c2ccc(-c3ccc(OC)cc3)cc2)n1 (configuration not stated)	.	.	47.8	.	.	.	35.8	10.2
Cc1ccc(NC(=S)NNC(=O)CSc2nc3sc4c(c3c(=O)n2-c2ccccc2)CCCC4)cc1	.	.	51.6	.	/	/	59.2	22.2
O=C(CN1C(=O)S/C(=C/c2cccn2-c2ccc(O)cc2)C1=O)N1CCCC1	.	.	.	.	.	.	/	/
N#C/C(=N\Nc1ccc(Cl)c(Cl)c1)C(=O)C1CC1	.	.	52	.	.	.	55	17
CC(C)CSC1=NSC2=NC(=O)/C(=C\c3coc4ccccc4c3=O)C(=N)N12	.	.	61	.	.	.	59	55
O=C(O)CSCC(=O)N(Cc1ccccc1)c1nc(-c2ccccc2)c(-c2ccccc2)s1	.	.	68.3	.	.	.	85.6	53.6
Cc1ccc(/C=C2\SC(=S)N(CCC(=O)NNC(=O)c3ccc(O)cc3)C2=O)cc1	.	.	.	.	.	.	/	/
O=C1NN(c2ccc(Cl)c(Cl)c2)C(=O)/C1=C/c1ccc(-c2ccccc2C(=O)O)o1	.	.	73	.	60	.	67	26
O=C(NCc1cccs1)c1ccc(-c2ccc(F)c(F)c2)c2ccoc12	.	.	.	.	.	.	/	/
Cc1cccc(-n2c(O)c(/C=N/NC(=O)c3ccccc3Cl)c3ccccc3c2=O)n1	.	.	.	.	.	.	/	/
Cc1cc(C)nc(NC(=O)/C=C/c2ccccc2Cl)n1	.	.	.	.	.	.	/	/
COc1cc(/C=C2/C(=O)NN(c3cccc(C)c3)C2=O)cc([N+](=O)[O-])c1O	.	.	39	.	58	.	.	6.1
SMILES	LEDGF integ inh	MBD2 inh	rCAG binder	UHRF1 binding	DNMT1 block	PG9 Ab binder	rCAG bind conf	DNA CAG counter	others
O=C(N=C1N(Cc2ccccc2)C[C@]2(C=C3CCCCC3n3c(=O)n(-c4ccccc4)c(=O)n32)N1C(=O)OCc1ccccc1)c1ccccc1 (some centres not stated)	.	.	.	.	/	/	/	/
COc1ccccc1NC(=O)C1=C(C)NC(SCC(=O)Nc2ccc(C(=O)O)cc2)=C(C#N)C1c1cccs1 (configuration not stated)	.	.	46	.	.	.	39	12
Cc1cc(/C=c2\sc3nc4ccccc4n3c2=O)c(C)n1-c1ccc(C(=O)O)cc1	.	.	.	.	.	.	/	/
COc1ccc(-c2cccc3[nH]c4c(c23)CCN2C(=O)[C@H]3[C@H](C)ON(C)[C@H]3C[C@@H]42)cc1	.	.	.	.	/	.	/	/
N#Cc1c(SCC(=O)O)nc(N2CCCCC2)c2c1CCCC2	.	.	34.6	.	.	.	.	7.1
O=C(O)CSc1nc(-c2ccccc2)nc2c1oc1ccccc12	.	.	59	.	.	.	48	14
O=C(O)c1cccc(N2C(=O)C3C4C=CC(C4=C(c4ccccc4)c4ccccc4)C3C2=O)c1 (configuration not stated)	.	.	34.7	.	.	.	46.8	11.5
CC(C)(C)c1ccc(C(=O)NCC(=O)N/N=C/c2cccnc2)cc1	.	.	.	.	.	.	/	/
COc1ccccc1NC(=O)Nc1nc(C(N)CC(C)C)cs1 (configuration not stated)	.	.	.	.	.	.	/	/
O=C(O)COc1ccccc1/C=C1\SC(=O)N(Cc2ccc(F)cc2)C1=O	.	.	37.1	.	.	.	39.1	5.0
CCCC[C@@H]1C=C(C(=O)O)[C@H](c2ccc(CC)cc2)N1S(=O)(=O)c1ccc(C)cc1	.	.	66	.	.	.	49	15
Cc1ccc(C)n1NC(=O)c1ccccc1[N+](=O)[O-]	.	.	.	.	.	.	/	/
Cc1ccc(N=C2S/C(=C\c3cn(CC(=O)O)c4ccccc34)C(=O)N2C)cc1	.	.	77	.	.	.	76	36
Nn1c(SCC(=O)Nc2cccc3ccccc23)nnc1-c1n[nH]c2c1CCC2	.	.	.	.	/	/	/	/
O=C1/C(=C\c2cc([N+](=O)[O-])ccc2O)SC(=S)N1Cc1ccc(Cl)cc1	.	.	54.2	.	57.0	.	87.2	74.3
O=C1N=c2ccccc2=C1c1sc(=S)n(NC(=O)c2ccccc2)c1O	.	.	61	.	.	.	41	20
COC(=O)[C@]1(C)N[C@H](CN(C)C(=O)c2ccccc2)[C@@H]2C(=O)N(C)C(=O)[C@@H]21	.	.	.	.	.	.	/	/

Bioassay records from PubChem.
